Measurements: the supplement of paper PMC6555819

Legend:
Experiment in all cases: PBM binding z-score (relative to random genomic background probes); higher = stronger binding; sequences stand for … in GC…GCGATTGACAGCGTAGAATGAAGG
[1] = system: FXR:RXRa (NR concentration 270 nM, RXRa partner concentration 90 nM)
Outline: (§1)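 Binding buffer was PBS pH 7.4 with 2% milk, 0.02% Triton X-100, 1 mM DTT, 0.2 mg/mL BSA and 0.4 mg/ml salmon testes DNA. In it, ligand-free nuclear receptor dimers were incubated 1 h on custom Agilent 4×180K protein-binding microarrays carrying double-stranded probes. Antibodies against each partner (one per run) detected binding, and z-scores were calculated against random background probes after regression normalization of scanned fluorescence.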

[2] = system: LXRa:RXRa (NR concentration 270 nM, RXRa partner concentration 90 nM)
Outline: as §1

[3] = system: LXRa homodimer (NR concentration 270 nM)
Outline: as §1

[4] = system: LXRb:RXRa (NR concentration 270 nM, RXRa partner concentration 90 nM)
Outline: as §1

[5] = system: LXRb homodimer (NR concentration 270 nM)
Outline: as §1

[6] = system: PPARa:RXRa (NR concentration 270 nM, RXRa partner concentration 90 nM)
Outline: as §1

[7] = system: PPARg:RXRa (NR concentration 180 nM, RXRa partner concentration 90 nM)
Outline: as §1

[8] = system: PPARg:RXRa 270nM:90nM, anti-RXR (NR concentration 270 nM, RXRa partner concentration 90 nM)
Outline: as §1

[9] = system: PPARg:RXRa 30nM:10nM, anti-RXR (NR concentration 30 nM, RXRa partner concentration 10 nM)
Outline: as §1

[10] = system: PPARg:RXRa 90nM:30nM, anti-RXR (NR concentration 90 nM, RXRa partner concentration 30 nM)
Outline: as §1

[11] = system: PPARg:RXRa DBDmut IVT, anti-RXR (DBD mutation: RXRa K156A/R161A, NR concentration 270 nM, RXRa partner concentration 90 nM)
Outline: as §1

[12] = system: PPARg:RXRa IVT, anti-PPARg (NR concentration 270 nM, RXRa partner concentration 90 nM)
Outline: as §1

[13] = system: PPARg DBDmut:RXRa IVT, anti-PPARg (DBD mutation: PPARg1 K132A/R137A, NR concentration 270 nM, RXRa partner concentration 90 nM)
Outline: as §1

[14] = system: PPARg DBDmut IVT, anti-PPARg (DBD mutation: PPARg1 K132A/R137A, NR concentration 270 nM)
Outline: as §1

[15] = system: PPARg homodimer (NR concentration 180 nM)
Outline: as §1

[16] = system: PXR:RXRa (NR concentration 270 nM, RXRa partner concentration 90 nM)
Outline: as §1

[17] = system: PXR homodimer (NR concentration 270 nM)
Outline: as §1

[18] = system: RARa:RXR (NR concentration 270 nM, RXRa partner concentration 90 nM)
Outline: as §1

[19] = system: RARa homodimer (NR concentration 270 nM)
Outline: as §1

[20] = system: RARb:RXRa (NR concentration 270 nM, RXRa partner concentration 90 nM)
Outline: as §1

Sequence | PBM binding z-score [1] | PBM binding z-score [2] | PBM binding z-score [3] | PBM binding z-score [4] | PBM binding z-score [5] | PBM binding z-score [6] | PBM binding z-score [7] | PBM binding z-score [8] | PBM binding z-score [9] | PBM binding z-score [10] | PBM binding z-score [11] | PBM binding z-score [12] | PBM binding z-score [13] | PBM binding z-score [14] | PBM binding z-score [15] | PBM binding z-score [16] | PBM binding z-score [17] | PBM binding z-score [18] | PBM binding z-score [19] | PBM binding z-score [20]
CCGACTGGGGCATAATGTTACCATAAGCCAGCCC | -0.414 | -0.333 | -0.335 | -0.186 | -0.735 | 0.127 | 1.15 | 1.01 | -0.289 | 0.632 | 2.47 | 2.12 | -0.872 | -0.687 | 0.105 | -0.537 | -0.468 | -0.283 | -0.0507 | 0.133
ATTGAAAGGTCGTGAGGTGAGTATACAGAAAGGC | 5.67 | 4.67 | 0.73 | 3.49 | 1.2 | 5.38 | 4.88 | 5.01 | 2.23 | 3.64 | 0.728 | 3.15 | 1.53 | 1.68 | 2.07 | 3.07 | 0.914 | 4.27 | 1.15 | 4.3
TCGAGTAGGTTAGTCGGGGCATTCACCCAACATA | 0.0292 | 0.103 | -0.165 | 0.627 | -0.651 | 0.713 | 0.0859 | 0.905 | 0.99 | 0.993 | 2.26 | 1.7 | -0.581 | -0.56 | 0.252 | 0.243 | -0.193 | 0.377 | 0.343 | 0.447
AATACAGGGTCGTCGTAGGCCAGAGTACGCACAG | 2.12 | 1.97 | 0.0247 | 1.42 | 0.00201 | 2.91 | 1.93 | 1.36 | 0.194 | 0.808 | -0.0628 | 0.91 | 0.684 | 0.302 | 0.517 | 1.7 | 0.241 | 2.19 | 0.296 | 1.72
TCTTGAAGATCAGCAGGTTAAGAAAGCTGGCCAA | 0.211 | 0.582 | -0.541 | 0.285 | -0.955 | 0.856 | -0.581 | 1.44 | 2.86 | 2.07 | 1.75 | -0.514 | -1.09 | -0.481 | -0.436 | 0.0848 | -0.299 | 0.104 | -0.00981 | 0.0583
CCTGCTAGGGCAATGGTCAGCTAAAGCAGCTCGC | -0.321 | -0.261 | -0.651 | -0.809 | -1.23 | 0.614 | 1.75 | 3.28 | 0.695 | 2.57 | 1.55 | 1.76 | -1.07 | -1.49 | -0.322 | -0.655 | -0.95 | -0.343 | -1.1 | 1.15
ACTACTAGTTGACTTAGGGCAACCGATACGACGC | 0.249 | 0.17 | 0.195 | 0.0613 | 0.134 | 0.123 | 1.04 | 0.267 | 0.432 | 0.312 | 0.365 | 0.47 | 0.77 | 0.857 | 0.669 | 0.14 | -0.0753 | 0.458 | 0.347 | 0.59
CAAACTAGGTCAAAGGTCGAAGTCGAGCCAACCA | 7.06 | 5.62 | 1.41 | 4.93 | 0.909 | 7.28 | 13.9 | 11.2 | 14.3 | 13.6 | 8.87 | 9.27 | 5.32 | 3.95 | 3.95 | 5.77 | 0.27 | 8.46 | 0.524 | 4.71
ATATCTAGGTAAGACTCAGTTCAGTGAAGAACGC | 0.211 | 0.372 | 0.425 | 0.221 | 0.484 | 1.35 | 1.55 | 1.27 | 0.124 | 0.928 | 5.77 | 4.56 | 2.06 | 1.25 | 0.747 | 0.999 | 1.25 | 0.287 | 1.13 | 0.401
TAGCCTAGGTCAGATCGGACCAGTATACGCTATA | 1.36 | 1.26 | -0.219 | 1.03 | -0.138 | 1.99 | 0.959 | 0.981 | -0.106 | 0.213 | 0.812 | 1.36 | 0.21 | 0.399 | 0.0652 | 0.377 | -0.37 | 1.48 | -0.814 | 2.85
CCTAGTTGGTCAAGGTCACACAAGCTATAGGTAC | 4.29 | 3.95 | 1.98 | 3.76 | 1.03 | 4.21 | 3.5 | 4.1 | 1.36 | 2.63 | 2.43 | 4.01 | 1.16 | 1.04 | 4.16 | 4.47 | 2.97 | 4.29 | 2.77 | 4.33
CCTACTGGGCGAAAGGTCATTGATTCCAATGCTC | 4.47 | 4.72 | 3.02 | 4.35 | 0.417 | 5.92 | 11 | 9.6 | 9.1 | 11.6 | 3.27 | 5.79 | -0.635 | -0.595 | 2.89 | 4.98 | 2.08 | 5.57 | 0.869 | 4.28
CCGAGTAGGTTATGGGGCGTTCAGGCAACGGTGA | 0.244 | 0.548 | -0.0765 | 0.47 | -0.285 | 1.67 | 2.44 | 3.87 | 1.97 | 3.39 | 2.68 | 2.65 | -0.225 | -0.53 | 0.696 | -0.0536 | -0.251 | 0.233 | -0.0281 | 0.904
ACAAACAGGTGATGAAGGTAACTCAGGCTATCAT | 0.258 | 0.355 | 0.00497 | 0.22 | 0.327 | 0.415 | 0.866 | 0.462 | 0.363 | 0.0404 | 1.05 | 1.01 | 0.711 | 0.584 | 0.773 | 0.14 | 0.394 | 0.713 | 0.803 | 0.582
